Records with an inconclusive call do not appear. Calls of active or inactive are those of the source. Calls follow the shape of the dose curve; as a rule, active = well fitted activation curve with a large enough effect in the signal ratio in the repeat runs (not every such curve was filed as active); inconclusive = weak or mixed curves, or effect the other way; inactive = flat fitted curve, though single readings scatter; the % refers to the signal ratio.

Estrogen receptor beta (Homo sapiens), sequence (Q92731 whole entry, looked up): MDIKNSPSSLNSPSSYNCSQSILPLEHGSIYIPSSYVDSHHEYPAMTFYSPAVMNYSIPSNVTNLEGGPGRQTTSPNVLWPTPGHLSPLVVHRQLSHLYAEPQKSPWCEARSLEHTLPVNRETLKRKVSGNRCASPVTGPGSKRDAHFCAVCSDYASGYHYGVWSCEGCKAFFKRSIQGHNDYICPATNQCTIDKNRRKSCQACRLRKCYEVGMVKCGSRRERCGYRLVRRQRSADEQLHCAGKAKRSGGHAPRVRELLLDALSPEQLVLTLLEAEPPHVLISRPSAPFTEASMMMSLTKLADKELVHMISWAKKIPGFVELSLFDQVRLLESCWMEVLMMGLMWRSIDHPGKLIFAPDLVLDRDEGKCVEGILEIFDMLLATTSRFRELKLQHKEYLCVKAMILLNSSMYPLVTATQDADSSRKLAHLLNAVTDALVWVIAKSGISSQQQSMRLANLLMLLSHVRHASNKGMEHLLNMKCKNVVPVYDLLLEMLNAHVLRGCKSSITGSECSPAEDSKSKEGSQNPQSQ

The target in the experiment is Estrogen receptor beta (Homo sapiens) (UniProt Q92731). Nature of the experiment: qHTS assay to identify small molecule agonists of the estrogen receptor beta (ER-beta) signaling pathway (AID 1259377). Conditions: ER-beta-UAS-bla HEK293T, beta-lactamase FRET ratio, 16 h; series mostly up to 92.4 µM. From the text:
U.S. Tox21 Program National Center for Advancing Translational Sciences [NCATS] NIH Chemical Genomics Center [NCGC] U.S. Environmental Protection Agency [EPA] National Institutes of Environmental Health Sciences [NIEHS] National Toxicology Program [NTP] U.S. Food and Drug Administration [FDA] Tox21 Assay Overview: Estrogen receptor (ER), a nuclear hormone receptor, plays an important role in development, metabolic homeostasis and reproduction. Two subtypes of ER, ER-alpha and ER-beta, have similar expression patterns with some uniqueness in both types. Endocrine disrupting chemicals (EDCs) and their interactions with steroid hormone receptors like ER causes disruption of normal endocrine function. To identify the compounds that activate ER signaling, an ER beta-UAS-bla GripTite cell line (Life technologies, Madison, WI, USA) containing a beta-lactamase reporter gene under the control of an Upstream Activator Sequence (UAS) was used to screen Tox21 10K compound library.
Tox21 Assay Protocol Summary: ER-beta-UAS-bla HEK293T cells were dispensed at 2,000 cells/5 uL of assay medium containing 2% charcoal stripped FBS per well into black wall/clear-bottom 1536-well plates using a Multidrop Combi (ThermoFisher Scientific, Waltham, MA) dispenser. After the assay plates were incubated at a 37C and 5% CO2 for 6 hr, 23 nL of compounds dissolved in DMSO, positive controls or DMSO only was transferred to the assay plate by a Pintool station (Kalypsys, San Diego, CA). The plates were incubated at 37C and 5% CO2 for 16 hr. Then 1 uL of LiveBLAzerTM B/G FRET substrate was added using a BioRAPTR FRD (Flying Reagent Dispenser, Aurora Discovery, San Diego, CA). After the plates were incubated at room temperature for 2 hours, fluorescence intensity was measured by an Envision plate reader (PerkinElmer, Shelton, CT).
In general terms: In qHTS, concentration-response curves come from the screen itself.
In the case of `O=C(Cc1ccccc1)OCc1ccccc1`, the outcome was inactive. With `NC(=S)C(N)=S`, the outcome was inactive. Under `O=CNC(N1CCN(C(NC=O)C(Cl)(Cl)Cl)CC1)C(Cl)(Cl)Cl` (stereo not given) stands “inactive”; under `CCOP(=O)(N=C1SCCS1)OCC`, “inactive”. For the compound `CC(CC(C#N)(c1ccccc1)c1ccccc1)N(C)C` (stereo not given), the result was inactive. Next, `CCOC(=O)C(c1c(O)c2ccccc2oc1=O)c1c(O)c2ccccc2oc1=O`: “inactive”; `N#CCBr`: “inactive”; `CCOP(=S)(OCC)SCSc1ccc(Cl)cc1`: “inactive”. On to `Clc1ccccc1N1CCNCC1`, for which the outcome was inactive. Under `CCC1(c2ccccc2)C(=O)NC(=O)NC1=O` stands “inactive”; under `CC1CN1P(=O)(N1CC1C)N1CC1C` (stereo not given), “inactive”; under `CCCCC(=O)Cl`, “inactive”. Under `CC1(C)CON(Cc2ccccc2Cl)C1=O` stands “inactive”; under `CCC(C)(C)c1cc(-n2nc3ccccc3n2)c(O)c(C(C)(C)CC)c1`, “inactive”.

For the compound `CC(Cl)(Cl)[N+](=O)[O-]`, the result was inactive. For `CCOC(=O)NC(=S)Nc1ccccc1NC(=S)NC(=O)OCC`, the outcome was inactive. Next, `c1cc[c]([Hg][c]2ccccc2)cc1`: “inactive”; `CCC(C)n1c(=O)[nH]c(C)c(Br)c1=O` (stereo not given): “inactive”; `CCC1(c2ccccc2)C(=O)N=C(O)NC1=O` (stereo not given): “inactive”. For `CC(C)CC(N(C)C)C1(c2ccc(Cl)cc2)CCC1` (stereo not given), the result was inactive. Next, `Cc1coc2c1CCC(C)C2` (stereo not given): “inactive”. On to `COP(=S)(OC)Oc1ccc(S(N)(=O)=O)cc1`, for which the result was inactive. Under `CC(C(O)c1ccccc1)N(C)C/C=C/c1ccccc1` (stereo not given) stands “inactive”; under `CS(=O)(=O)c1cc(C(F)(F)F)ccc1C(=O)c1cnoc1C1CC1`, “inactive”; under `OC(Cn1cncn1)(c1ccc(F)cc1)c1ccccc1F` (stereo not given), “inactive”. `C=C(C)CN(CC)c1c([N+](=O)[O-])cc(C(F)(F)F)cc1[N+](=O)[O-]`: the outcome was inactive. Take `Nc1ccccc1Cl`: the result was inactive. As to `CC(C)(C)OC(=O)c1ncn2c1[C@@H]1CCCN1C(=O)c1c(Br)cccc1-2`, the result was inactive. Under `OC(c1ccccc1)(c1ccccc1)C1CCNCC1` stands “inactive”; under `CC1COC2(c3ccccc3Cl)c3cc(Cl)ccc3NC(=O)CN12` (stereo not given), “inactive”. Next, `CCN(CC)C(=O)[C@@H]1C=C2c3cccc4[nH]cc(c34)C[C@H]2N(C)C1`: “inactive”; `O=C(N[C@H]1CN2CCC1CC2)c1cc2ccoc2cn1`: “inactive”; `COc1cccc2c1cc([N+](=O)[O-])c1c(C(=O)O)cc3c(c12)OCO3`: “inactive”. Under `CC(C)COP(=O)(OCC(C)C)OCC(C)C` stands “inactive”; under `CCN(Cc1ccc(Cl)nc1)/C(=C/[N+](=O)[O-])NC`, “inactive”; under `O=C1OC(CCN2CCCCC2)OC1(c1ccccc1)c1ccccc1` (stereo not given), “inactive”. As to `O=C1CN=C(c2ccccc2)c2cc([N+](=O)[O-])ccc2N1`, the result was inactive. For `COc1cc(OC)nc(Oc2cccc(Oc3nc(OC)cc(OC)n3)c2C(=O)O)n1`, the result was inactive. Under `CN1CCC(N(Cc2ccccc2)c2ccccc2)CC1` stands “inactive”. Next, `Cc1ncc2n1-c1ccc(Cl)cc1C(c1ccccc1F)=NC2`: “inactive”.

For the origin of these results see PubChem BioAssay (Tox21).
